Results from PubChem BioAssay AID1626 (SRMLSC, 2009).
The whole screen tested about 220,000 compounds, of which about 2,000 (0.91%) were called active. Another 2% or so got no clear call; they are omitted. No stated cut-off is given here; in the data, inconclusive means inhibition above about 80% without an active follow-up result; inactive means below that; test concentration not stated here. A selection follows. Measured potencies and affinities stand elsewhere.

Experiment: M. tuberculosis H37Rv growth inhibitors, H37Rv strain (AID 1626);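 further: bacteria incubated seven days before Alamar blue readout; 0% = bacteria only wells and 100% = bacteria with antibiotic wells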
Details: stronger effect = higher value, concentration not given here

**Q.** With `Cc1ccccc1NC(=O)Cc1nnc(SCc2ccc(Cl)c(Cl)c2)n1C` as the molecule, how does the inhibition read?
**A.** -3.35% (inactive)

**Q.** With `COc1cccc(C(=O)NNC(=S)NC2CCCCC2)c1` as the molecule, how does the inhibition read?
**A.** 4.93% (inactive)

**Q.** With `CCCn1c(SCC(=O)Nc2ccccc2C(=O)OC)nc2c1c(=O)n(C)c(=O)n2C` as the molecule, how does the inhibition read?
**A.** 0.72% (inactive)

**Q.** Which inhibition does the source give for `O=C(CCl)NCc1c(Cl)cccc1-n1cccc1` here?
**A.** -3.53% (inactive)

**Q.** Which inhibition does the source give for `COCCOC(=O)c1c(NC(=O)CN2c3ccccc3CC2C)sc(C(N)=O)c1C` (stereo unspecified) here?
**A.** 6.79% (inactive)

**Q.** For `O=C(COC(=O)c1cccc(Cl)c1Cl)NCCN1C(=O)CSC1=O`, which inhibition is on record?
**A.** -1.16% (inactive)

**Q.** For `O=S(=O)(c1cc(Cl)ccc1Br)N1CCCCC1`, which inhibition is on record?
**A.** 3.97% (inactive)

**Q.** With `CCOC(=O)N1CCC(Nc2nc3ccccc3n3cnnc23)CC1` as the molecule, how does the inhibition read?
**A.** 4.5% (inactive)

**Q.** With `Cc1ccc(-c2csc(NC(=O)C[n+]3cc(-c4ccccc4)n4c3CCC4)n2)cc1` as the molecule, how does the inhibition read?
**A.** 75.7% (inactive)

**Q.** Which inhibition does the source give for `O=C(C[n+]1cc(-c2ccccc2)n2c1CCC2)Nc1nc(-c2ccccc2)cs1` here?
**A.** 77.8% (inactive)

**Q.** With `Cc1ccc(-c2c[n+](CC(=O)Nc3c(C)cccc3C)c3n2CCC3)cc1` as the molecule, how does the inhibition read?
**A.** -1.5% (inactive)

**Q.** For `Cc1ccc(NC(=O)C[n+]2cc(-c3ccc(C)cc3)n3c2CCC3)cc1`, which inhibition is on record?
**A.** 0.55% (inactive)

**Q.** Which inhibition does the source give for `CC(C)(CO)NCc1ccc(Br)cc1` here?
**A.** 1.99% (inactive)

**Q.** Which inhibition does the source give for `C/C(=N/NC(=O)CN1CCN(Cc2ccccc2Cl)CC1)c1ccco1` here?
**A.** -5.99% (inactive)

**Q.** Which inhibition does the source give for `CNC(=O)COC(=O)/C=C/c1ccco1` here?
**A.** -4.68% (inactive)

**Q.** For `COC(=O)C1CC(=O)N(Cc2ccccc2)C1` (stereo unspecified), which inhibition is on record?
**A.** -1.62% (inactive)

**Q.** With `COc1ccc(C2C(C(=O)OCC(=O)NC(C)(C)C)CCC(=O)N2c2ccc(C)cc2)cc1OC` (stereo unspecified) as the molecule, how does the inhibition read?
**A.** 70.3% (inactive)

**Q.** With `CCOC(=O)c1c(NC(=O)C(=O)N/N=C/c2ccc(OCC)cc2)sc2c1CCCCC2` as the molecule, how does the inhibition read?
**A.** 2.16% (inactive)

**Q.** With `O=C(Cc1sc(-c2ccccc2Cl)nc1-c1ccccc1)Nc1ccc(F)cc1` as the molecule, how does the inhibition read?
**A.** -0.94% (inactive)

**Q.** Which inhibition does the source give for `CC(C)CCN1C(=O)c2ccc(C(=O)NCc3ccco3)cc2C1=O` here?
**A.** 4.17% (inactive)

**Q.** With `COc1ccc(C2NCCc3c2[nH]c2ccccc32)cc1CN1CCc2cc(OC)c(OC)cc2C1C` (stereo unspecified) as the molecule, how does the inhibition read?
**A.** 4.52% (inactive)

**Q.** For `COc1cc(C2NCCc3c2[nH]c2ccccc32)ccc1OC(C)C` (stereo unspecified), which inhibition is on record?
**A.** 1.05% (inactive)

**Q.** With `Cc1ccc(N(CC(=O)NCCSc2nc3ccccc3s2)S(=O)(=O)c2ccccc2)c(C)c1` as the molecule, how does the inhibition read?
**A.** 9.8% (inactive)

**Q.** For `COC(=O)c1ccc(/C=C(\C#N)c2nc3ccccc3s2)cc1`, which inhibition is on record?
**A.** 3.69% (inactive)

**Q.** With `Cc1ccc(S(=O)(=O)Nc2cccc3cccnc23)cc1` as the molecule, how does the inhibition read?
**A.** -2.94% (inactive)

**Q.** Which inhibition does the source give for `CNC(=O)Nc1cccc2cccnc12` here?
**A.** -8.8% (inactive)
